From PubChem BioAssay
Shown are actives, neighbours in structure and some others; about 5.4% of the full set was active somewhere.
p53 reactivation: restores transcriptional activity of mutant p53; H1299 p53-A138V BP100-luciferase reporter, luminescence, 24 h; Potency, µM (highest dose often 92.2 µM), inactives show at the highest dose activity change, positive = activation, actives largely listed as activators; 320,000 compounds, 0.063% hits; also: potency is read from the fitted curve at half-maximal effect; % of control where 0% means no effect; nearly all actives have a fitted effect of over 45% in size
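H1299 (p53-null), stable ts p53-A138V + BP100-Luc; 1000 cells/well, Opti-MEM/10% FBS; cpd 4 pt, 1:5; 24 h, 37 deg C, 5% CO2; detection reagent 10 min RT; luminescence.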
Six1-Eya2 inh: blocks human Six1 binding to Eya2; 360,000 compounds, 0.56% hits; AlphaScreen GST-Six1/His-Eya2 binding, biochemical; hits give low values; activity change, % (concentration not given with the values); in the data active = activity change below about -65%; inconclusive = mostly about -30% to -63%; also: % is scaled to controls: 0 for no effect and ±100 for the full control effect
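Compounds are tested against tagged Six1 and Eya2 proteins bridged by glutathione donor and nickel acceptor beads; after a one-hour incubation at 37 °C without light, AlphaScreen emission is recorded.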
VP16 counter: counter-screen for ROR gamma inhibitors: Gal4-VP16 reporter. Drosophila S2 Gal4-VP16 UAS-luciferase, luminescence, 20 h. Potency, µM (highest dose often 53.6 µM), for inactives: at the top dose activity, negative = inhibition, usual class: inhibitors. 310,000 compounds, 3.5% hits;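 also: Gal4-VP16 expression switched on by copper sulfate through the metallothionein promoter; potency is read from the fitted curve at half-maximal effect; % is scaled to controls: 0 for no effect and ±100 for the full control effect; nearly all actives have a fitted effect of over 50% in size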
CtBP-E1A inh: CtBP/E1A binding inhibition. AlphaScreen GST-E1A/His-CtBP binding, 1536-well; hits give low values. activity change, % (test concentration not listed). 340,000 compounds, 0.49% hits. AID 651724; in the data active = activity change below about -65%; inconclusive = mostly about -30% to -63%; also: % is scaled to controls: 0 for no effect and ±100 for the full control effect
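Protein mix (5X: 125 nM each GST-E1A, His-CtBP) was incubated with pinned compound 2 h at 37 deg C in dark, in 50 mM Tris pH 8.0 buffer with 300 mM NaCl. Glutathione donor and nickel acceptor beads followed; AlphaScreen signal read after 1 h.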
RORg inh: ROR gamma (mouse) transcription inhibition; P51450; Potency, µM (top dose mostly 53.6 µM), for the others: at the highest dose activity change, negative = inhibition, most hits filed as inhibitors; Drosophila S2 Gal4-RORgamma UAS-luciferase reporter, 20 h; 310,000 compounds, 5.4% hits; also: potency is read from the fitted curve at half-maximal effect; % is scaled to controls: 0 for no effect and ±100 for the full control effect; nearly all actives have a fitted effect of over 60% in size
Target sequence (P51450 whole entry, looked up, the tested form may be a part): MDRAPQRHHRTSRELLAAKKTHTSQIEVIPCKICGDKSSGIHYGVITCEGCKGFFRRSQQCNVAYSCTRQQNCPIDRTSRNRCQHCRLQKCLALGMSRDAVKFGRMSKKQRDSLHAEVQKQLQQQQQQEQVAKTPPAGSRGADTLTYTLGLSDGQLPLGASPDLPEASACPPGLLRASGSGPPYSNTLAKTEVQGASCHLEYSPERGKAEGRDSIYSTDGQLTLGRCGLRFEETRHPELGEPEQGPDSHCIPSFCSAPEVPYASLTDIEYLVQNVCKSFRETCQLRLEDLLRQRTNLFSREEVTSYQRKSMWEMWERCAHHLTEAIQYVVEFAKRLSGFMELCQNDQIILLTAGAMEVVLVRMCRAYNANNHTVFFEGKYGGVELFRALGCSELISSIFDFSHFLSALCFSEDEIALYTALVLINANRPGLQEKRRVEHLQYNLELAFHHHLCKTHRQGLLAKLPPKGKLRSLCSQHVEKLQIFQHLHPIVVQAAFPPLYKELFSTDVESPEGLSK
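Schneider cells (Drosophila), stable Gal4 DBD–ROR gamma + UAS-luc; 1 hr cmpd preincubation; Cu2+ induction 700 uM final; 20 hr ambient; luminescence.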
Active calls of the source: *; u = inconclusive; x = no result shown; [ ] = remark or other dose. Unless noted, calls follow the shape of the dose curve; as a rule, active = well fitted curve in the direction sought with a large enough effect; inconclusive = small, poorly fitted or top-dose-only effect, or another doubt; inactive = no such curve, though single readings can be large; an effect the other way counts as inactive or inconclusive.

SMILES	p53 reactivation	Six1-Eya2 inh	VP16 counter	CtBP-E1A inh	RORg inh
O=C(C=C=Nc1ccccc1)C(=O)N=C=Cc1ccccc1	-13%	u	7.1µM*	-20	4µM*
COc1ccc(NC(=S)Nc2ccccn2)c(OC)c1	u	-7	-3%[0.365 µM]	-11	1.3µM*
CN(C)c1ccc(-c2ccc3ncnc(-n4ccnc4)c3c2)cc1	x	x	13µM*	x	7.1µM*
Cc1[nH]n(C(N)=S)c(=O)c1N=Nc1ccc(S(=O)(=O)N2CCCC2)cc1	u	-3	1.3µM*	-10	0.28µM*
C=CCC(C)(O)c1ccc(OC)cc1 (stereo unspecified)	x	x	-11%	x	31%
CC(=O)OCCCN1c2ccccc2Nc2nnc(-c3ccccc3)cc21	22%	1	u	-2	11µM*
COc1ccccc1OCc1nc2ccccc2n1C	17%	7	u	4	-29%
CC(=O)c1cccc(NC(=O)C2(C)Cc3c(-c4cccc(C(F)(F)F)c4)ccnc3O2)c1 (stereo unspecified)	x	-8	x	-1	x
COC(=O)C(CC(=O)c1ccc(Br)cc1)n1ccnc1 (stereo unspecified)	-44%	x	1µM*	x	0.63µM*
COc1ccccc1CN(Cc1nc2ccccc2c(=O)[nH]1)C(=O)Nc1ccccc1C	5%	2	u	-1	10µM*
O=C(NCc1ccccn1)C1CN(S(=O)(=O)c2ccccc2)CCN1S(=O)(=O)c1ccccc1 (stereo unspecified)	-3%	-24	-7%	11	11µM*
CCc1ccc(CNC(=O)CC2C(=O)NCCN2Cc2ccccc2F)nc1 (stereo unspecified)	9%	-10	u	-8	10µM*
Nc1nc(-c2ccccn2)nc(N)c1Cc1ccc(Cl)cc1Cl	u	-80*	8.9µM*	-91*	4µM*
O=C(O)c1cc(N2C(=O)C=CC2=O)cc(N2C(=O)C=CC2=O)c1	x	-74*	x	-11	x
O=C(Nc1cccc(F)c1)N1CCC2(CC1)CCN(C(=O)c1ccncc1)CC2	x	x	5%	x	3%
N#CCCn1c(=S)[nH]c2ccccc21	-3%	2	5%	-7	14%
O=C1/C(=C/Nc2ccc3c(c2)OCO3)CCc2ccccc21	-4%	-14	11µM*	4	-71%
COc1ccccc1-c1nnc(NC(=O)Cc2ccccc2)o1	3%	-27	3.2µM*	x	2µM*
O=C(N/N=C/c1c(Cl)cccc1Cl)c1cccc(F)c1	7%	5	u	9	u
CCc1ccc(NC(=O)c2ccccc2SC)cc1	23%	6	-6%	1	15%
CC1CC1C(=O)Nc1nc(-c2cccs2)c(-c2cccs2)s1 (stereo unspecified)	0%	-3	12%	8	10µM*
COc1ccc(C2=Nn3c(nnc3-c3ccccc3O)SC2)cc1OC	x	x	14%	x	-25%
CC(C)C[C@H](NC(=O)CNC(=O)[C@H](CCC(N)=O)NC(=O)[C@H](CC(C)C)NC(=O)[C@H](CC(C)C)NC(=O)[C@H](CCCNC(=N)N)NC(=O)[C@H](CCC(N)=O)NC(=O)[C@H](CC(C)C)NC(=O)[C@H](CCCNC(=N)N)NC(=O)[C@H](C)NC(=O)CNC(=O)[C@H](CCC(=O)O)NC(=O)[C@H](CCCNC(=N)N)NC(=O)[C@H](CC(C)C)NC(=O)[C@H](CCCNC(=N)N)NC(=O)[C@H](CO)NC(=O)[C@H](CC(C)C)NC(=O)[C@H](CCC(=O)O)NC(=O)[C@H](CO)NC(=O)[C@@H](NC(=O)[C@H](Cc1ccccc1)NC(=O)[C@@H](NC(=O)CNC(=O)[C@H](CC(=O)O)NC(=O)[C@H](CO)NC(=O)[C@@H](N)Cc1cnc[nH]1)[C@@H](C)O)[C@@H](C)O)C(=O)N[C@H](C(N)=O)C(C)C	x	x	-8%	x	0%
O=C(/C=C/c1cccnc1)c1cccc(O)c1	-16%	10	u	-9	u
Cc1ccc(C(C(=O)NC2CCCCC2)N(CCCN2CCOCC2)C(=O)c2snc(C(N)=O)c2N)cc1 (stereo unspecified)	-2%	-6	3%	-7	-17%
SMILES	p53 reactivation	Six1-Eya2 inh	VP16 counter	CtBP-E1A inh	RORg inh
N/C(Cc1ccc(Cl)cc1Cl)=N\OC(=O)Cc1ccccc1	u	75	u	73	-36%
CC(=O)NC12CC3CC(C1)CC(C(=O)N1CCN(S(=O)(=O)c4ccc(C(C)C)cc4)CC1)(C3)C2	10%	-1	x	0	x
OC1(C(F)(F)F)CC(c2ccc3ccccc3c2)=NO1 (stereo unspecified)	35µM*	0	-9%	4	5%
CN(c1cccc(Cl)c1)S(=O)(=O)c1cccc(C(=O)Nc2nc3ccccc3[nH]2)c1	u	-15	3.5µM*	-10	2.8µM*
COc1ccc(N(C(=O)CNC(=O)c2cccs2)C(C(=O)NC2CCCC2)c2ccncc2)cc1 (stereo unspecified)	-6%	6	5%	9	8%
Cc1ccc(NC(=S)NNC(=O)Cn2nc(C(F)F)cc2C(F)F)cc1	-4%	5	-25%	-8	2.2µM*
COc1ccccc1OS(=O)(=O)c1ccc(NC(C)=O)cc1	9%	11	-5%	7	2%
S=C(Nc1cccc(Cl)c1)N1CCN(c2ccccn2)CC1	15%	-3	13µM*	-2	11µM*
C/C(=N/NC(=O)c1ccncc1)c1cc2ccc(O)cc2oc1=O	-2%	-85*	-4%	-5	12%[10 µM]
O=c1[nH]cnc2scc(-c3ccccc3)c12	-8%	29	6%	13	28%
O=C(N/N=C/c1cn(-c2ccccc2)nc1-c1cccs1)c1ccncc1	14%	-12	2.2µM*	-9	1.3µM*
Cc1ccc(C(=O)NNC(=S)NCC2CCCO2)cc1[N+](=O)[O-] (stereo unspecified)	14%	6	-22%	8	5.6µM*
C/C(=N/NC(=O)CNC(=O)c1ccccc1)c1ccc(C)cc1	-4%	11	-4%	9	5%
Cc1cc(C(=O)Cn2nc(C(=O)O)c3ccccc3c2=O)c(C)n1C1CC1	-2%	-6	-2%	-22	20%
CCCCN(CC)C(=O)CSc1nc2n[nH]c(C)c2c(=N)n1-c1cccc(C)c1	-2%	4	-16%	x	-8%
CCCn1c(SCc2nc3ccccc3s2)n[nH]c1=O	2%	13	12%	6	-17%
O=C(Cn1nc(C(F)F)cc1C(F)F)NNC(=S)Nc1ccc(Cl)cc1	6%	-2	-3%	1	-39%
Cc1ccc(C(=O)NNC(=O)CCCN2C(=O)/C(=C/c3ccccc3Cl)SC2=S)cc1	-29%	-13	3.2µM*	-5	2.8µM*
COc1cc(/C=N/N=C2/NC(=O)C(Cc3ccccc3)S2)ccc1O (stereo unspecified)	25%	-7	u	-8	14µM*
COc1ccc(S(=O)(=O)Nc2cccc(S(=O)(=O)N3CCCCCC3)c2)cc1	0%	24	-11%	43	26%
Cc1ccc(Cl)cc1NC(=S)N1CCCCCC1	13%	0	u	-2	10µM*
CCNc1ccccc(C(=O)/C=C/c2ccc3c(c2)OCO3)c1=O	-4%	-21	u	-1	7.9µM*
COc1cccc2c1C(=O)c1c(O)c3c(c(O)c1C2=O)C[C@@](O)(C(=O)CO)C[C@@H]3OC1C[C@@H](N)[C@H](O)[C@H](C)O1 (stereo partly specified)	x	x	u	x	2.5µM*
Brc1ccc(Cn2c(-c3cncs3)nc3ccccc32)cc1	21%	-3	6.3µM*	-1	u
S=c1[nH]nc(CSc2nc3ccccc3s2)o1	16%	-3	u	0	14µM*
O=C1COc2ccc(C(=O)COC(=O)CCCOc3ccccc3)cc2N1	x	8	x	-18	x
CCn1cc(C(=O)O)c(=O)c2cc(F)c(N3CCN(C(=S)NC(=O)c4cccc(F)c4)CC3)cc21	-2%	1	3%	0	2.8µM*
COC(=O)[C@]12CCCCC=C1N(Cc1ccc(Cl)cc1Cl)C(=O)[C@H](CC(=O)NCCc1ccccc1OC)C2	x	-4	x	-6	x
COc1ccc2c(c1)O[C@@H](c1cccc(C(F)(F)F)c1)[C@H](OC(=O)NS(=O)(=O)c1ccc(F)cc1)C2=O	x	x	6%	x	19%
